Reference: PubChem BioAssay (Tox21)
Values without a mark were called inactive. The source made the active and inactive calls. Calls come from the whole dose curve; as a rule, active = well fitted curve in the direction sought with a large enough effect in the repeat runs; inconclusive = weak or mixed curves; inactive = flat fitted curve, though single readings scatter.

experiment: qHTS assay to test for compound auto fluorescence at 460 nm (blue) in HEK293 cells (AID 720678); conditions: blue autofluorescence 405/460 nm; series mostly up to 91.3 µM; fluorescence, % of triamterene: at the top concentration
Source text: National Center for Advancing Translational Sciences [NCATS]
NIH Chemical Genomics Center [NCGC]
U.S. Environmental Protection Agency [EPA]
National Institutes of Environmental Health Sciences [NIEHS]
National Toxicology Program [NTP]
U.S. Food and Drug Administration [FDA]
Compound auto fluorescence often interferes with screening of the compound library against various biological targets and signaling pathways. Some of these compounds may have fluorophoric properties. Such properties may interfere with the assay outputs resulting in false positives and/or negatives. To decrease such complications and ensure the compound activities are relevant in terms of biological response, the Tox21 10K compound library was screened for auto fluorescence.
From the fluorophores used as reporter signals in our screening assays, the auto fluorescence equivalencies of compounds against three fluorophores have been evaluated: Triamterene, Fluorescein and Rose Bengal sodium for blue, green and red fluorescence, respectively. The fluorescence intensities were measured using Excitation/Emission wavelengths at 405/460nm, 485/535nm and 540/590nm for blue, green and red labels, respectively. This assay includes the blue fluorescence data.
Tox21 Assay Protocol Summary:
2,000 HEK293 cells in 5 uL of culture medium containing 10% dialyzed FBS per well were dispensed into black wall/clear bottom 1536-well plates using a Multidrop Combi Dispenser (Thermo Scientific). The assay plates were incubated for 4-5 hr at 37C to allow cell attachment to the well bottom, followed by the transfer of 23 nL compound or DMSO vehicle by a pintool work station (Kalypsys, San Diego, CA). After the assay plates were incubated overnight at 37C and 5% CO2, fluorescence intensities in the assay plates were measured by an Envision (PerkinElmer, Shelton, CT) plate reader using three labels for measuring blue, green and red fluorescence at […] 460, 535 and 590nm respectively.
% is set by controls: 0 for no effect and ±100 for the full control effect.

Compound | fluorescence, % of triamterene | Potency
COc1ccc(-c2coc3cc(O)ccc3c2=O)cc1 | 1.07% | 
O=C1CCCCCCCCCCCCCCCO1 | -0.0232% | 
COCCOc1cc2cc(C(=O)NC3CCN(C(C)C)CC3)n(CC(=O)Nc3ccc(Cl)cn3)c2cn1 | 0.146% | 
COC(=O)C1=C(C)NC(C)=C(C(=O)OCCN2CCN(C(c3ccccc3)c3ccccc3)CC2)C1c1cccc([N+](=O)[O-])c1 (stereo not given) | -0.214% [at 46 µM] | 
S=C([S-])NCCNC(=S)[S-].S=C([S-])NCCNC(=S)[S-].[Mn+2].[Zn+2] | 0.0467% [at 46 µM] | 
CC(CCc1ccccc1)NCC(O)c1ccc(O)c(C(N)=O)c1 (stereo not given) |  | inactive
CC(C(=O)O)c1ccc2c(c1)[nH]c1ccc(Cl)cc12 (stereo not given) | -0.186% [at 46 µM] | 
CCCC(=O)OCCc1ccccc1 | -0.0085% | 
Cc1c(C)c2c(c(C)c1O)CC[C@@](C)(CCC[C@H](C)CCC[C@H](C)CCCC(C)C)O2 |  | inactive
COc1ccc2cc1Oc1ccc(cc1)C[C@H]1c3c(cc4c(c3Oc3cc5c(cc3OC)CCN(C)[C@@H]5C2)OCO4)CCN1C | 0.157% [at 46 µM] | 
CCCCOC(=O)CO | 0.17% | 
CN1CCC[C@@H]1CCO[C@](C)(c1ccccc1)c1ccc(Cl)cc1 | 0.127% [at 46 µM] | 
CCO[C@@H]1O[C@H](C(COCc2ccccc2)OCc2ccccc2)[C@H](OCc2ccccc2)[C@H]1O (stereo not given in full) | -0.0314% [at 18.6 µM] | 
CCC(C)[O-].CCC(C)[O-].CCOC(=O)/C=C(/C)[O-].[Al+3] | 0.0614% | 
ClCCl | 0.0279% | 
CC(C)(C)c1ccc(C(O)CCCN2CCC(C(O)(c3ccccc3)c3ccccc3)CC2)cc1 (stereo not given) |  | inactive
C[Si](Cl)(c1ccccc1)c1ccccc1 | -0.322% | 
CN(C)Cc1ccccc1O | -0.111% | 
NC(=O)c1cccc([N+](=O)[O-])c1 | 0.0228% | 
CNc1ccc([N+](=O)[O-])cc1 | -0.436% | 

Compound | fluorescence, % of triamterene | Potency
CCCCC/C=C\C/C=C\CCCCCCCC(=O)O |  | inactive
[Cu+] | -0.0602% | 
O=C(O)CN(CCN(CC(=O)O)CC(=O)O)CC(=O)O |  | inactive
CCCCC(CC)CN1CN(CC(CC)CCCC)CC(C)(N)C1 (stereo not given) | -0.206% [at 18.6 µM] | 
CCC(C)(CCC(C)C)C(=O)[O][Sn]([CH3])([CH3])[O]C(=O)C(C)(CC)CCC(C)C (stereo not given) | -0.0157% | 
COC(=O)c1ccccc1C | 0.0073% | 
c1ccc(C(O[C@@H]2CCCN(CCc3ccc4c(c3)OCO4)C2)c2ccccc2)cc1 | -0.235% | 
Nc1nc(-c2ccccc2)cs1 | -0.0403% | 
CC(CO)Oc1ccccc1 (stereo not given) | 0.0335% [at 95.7 µM] | 
CC(N=C(NC#N)Nc1ccncc1)C(C)(C)C (stereo not given) | -0.0083% [at 46 µM] | 
O=C(O)Cc1ccccc1Nc1c(Cl)cccc1Cl |  | inactive
Cc1ccc(N/N=c2\c(=O)cc/c(=N\Nc3ccc(S(=O)(=O)O)cc3)c2=O)c(C)c1 | -0.676% | 
C[C@H]1NCc2cc(-c3ccc4c(=O)c(C(=O)O)cn(C5CC5)c4c3OC(F)F)ccc21 | 0.446% [at 46 µM] | 
CCCC[P+](C)(CCCC)CCCC | -0.161% [at 95.7 µM] | 
CCCCCCCCCCC[C@@H](C[C@@H]1OC(=O)[C@H]1CCCCCC)OC(=O)[C@H](CC(C)C)NC=O | 0.0256% [at 46 µM] | 
Nc1ccc(Oc2ccc(Cl)cc2)cc1 | -0.0663% | 
COC(=O)c1ccccc1OC | 0.0951% | 
O=C1OC2(c3ccc(O)cc3Oc3cc(O)ccc32)c2ccc(N=C=S)cc21 | -0.422% [at 95.7 µM] | 
O=c1[nH]c(=O)n([C@H]2C[C@H](O)[C@@H](CO)O2)cc1F | -0.107% [at 46 µM] | 
[Cl][Pt-2]([Cl])([Cl])[Cl] | -0.0116% | 
